The values below come from PubChem BioAssay (NCI).

This is part of a sample that, as a whole, favours compounds with a hit. Of some 79,000 tested, about 15% had one in any assay. A number with no mark means an inactive call. Active and inactive are the calls of the source. Rule as the data show it: active = growth inhibition above about 70%; inactive = the rest.

Assay [1] in a line: NCI Yeast Anticancer Drug Screen. Data for the rad50 strain (AID 155).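 Also: 0% = growth of vehicle-only cultures of the same strain.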 Particulars: S. cerevisiae rad50 strain growth inhibition; at 50.0 µM; active compounds read high. The method in brief: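 Inhibition values express reduced yeast growth in compound-treated cultures relative to vehicle-treated controls.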
Assay [2] in a line: NCI Yeast Anticancer Drug Screen. Data for the mec2-1 strain (AID 157). Particulars: S. cerevisiae mec2-1 strain, at 50.0 µM, active compounds read high. In short, it runs like this:
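Compounds were applied to mec2-1 yeast cells. Their growth was then compared with that of vehicle-treated cultures to give growth inhibition.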

Assay [3] is described as follows: NCI Yeast Anticancer Drug Screen. Data for the sgs1 mgt1 strain (AID 161).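 Also: 0% = growth of cultures given vehicle only.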 Particulars: S. cerevisiae sgs1 mgt1 strain, at 50.0 µM, active compounds read high. In short, it runs like this: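 Percent growth inhibition was derived by comparing compound-exposed mutant yeast with vehicle-exposed cultures. The strain carries alterations in DNA damage repair.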
A short description of assay [4]: NCI Yeast Anticancer Drug Screen. Data for the cln2 rad14 strain (AID 165).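 Also: 0% = growth equal to vehicle treated cultures.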 The settings on record: S. cerevisiae cln2 rad14 strain, at 50.0 µM, active compounds read high. The method in brief: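 Strain: cln2 rad14 yeast, altered in cell cycle control and DNA damage repair. Read-out: growth inhibition vs vehicle.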
Assay [5] is described as follows: NCI Yeast Anticancer Drug Screen. Data for the bub3 strain (AID 167). The settings on record: S. cerevisiae bub3 mutant strain, at 50.0 µM, active compounds read high. The method in brief:
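Steps: expose the mutant yeast strain to compound; grow alongside vehicle-treated cultures; measure growth; express inhibition against the vehicle cultures.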

The nature of assay [6]: NCI Yeast Anticancer Drug Screen. Data for the mlh1 rad18 strain (AID 175). Particulars: S. cerevisiae mlh1 rad18 strain growth inhibition; at 50.0 µM; active compounds read high. The method in brief: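 A repair-deficient yeast strain is exposed to test compound, and growth is scored relative to vehicle-treated controls.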

In the case of `COC(=O)C1C(=O)C2OC1C1OC(C)(C)OC21` (stereo unspecified), the growth inhibition was 7.75% in assay [1]; -12.1% in assay [2]; -12.1% in assay [3]; -52.4% in assay [4]; 1.7% in assay [5]; -0.95% in assay [6].
As for `O=C(NC1C=Nc2ccc(Cl)cc2NC1=O)c1ccc(Cl)cc1` (stereo unspecified), the growth inhibition is 18% in assay [1]; 20.9% in assay [2]; 31.4% in assay [3]; 23.6% in assay [4]; 6.95% in assay [5]; 31.6% in assay [6].
`Nc1ccc(S(=O)(=O)N/N=C/c2ccc(O)cc2)cc1`: the growth inhibition in assay [1] is 4.35%; in assay [2], -21.4%; in assay [3] it was 4.7%; in assay [4] it was -22.1%; in assay [5], 5.1%; in assay [6], -11.3%.
Consider `COC(=O)CNC(=O)C1CSC(C)(C)N1` (stereo unspecified), for which the growth inhibition in assay [1] was -5.9%; in assay [2], -6.65%; in assay [3], -15.7%; in assay [4], -12.2%; in assay [5] it was -1.05%; in assay [6], -9.15%.
`CCN(CC)CCCCCCCNc1nccc2ccccc12`: the growth inhibition in assay [1] is 31.1%; in assay [2], -2.4%; in assay [3] it was -8.4%; in assay [4], -23.3%; in assay [5], 12.8%; in assay [6], 35.4%.
For the compound `O=C(/C=C/c1cccs1)c1ccc(Cl)s1`, the growth inhibition in assay [1] was -18.3%; in assay [2], -33.3%; in assay [3] it was -2.55%; in assay [4], -7.45%; in assay [5], -6.5%; in assay [6] it was 0.2%.
With `O=C(NCCCl)NC(C1CC1)C1CC1`, the growth inhibition in assay [1] is 13.1%; in assay [2], -2.9%; in assay [3], 6.45%; in assay [4], -58.1%; in assay [5], 13.4%; in assay [6] it was -3.95%.
`COc1ccc2c(ccc[n+]2CC(=O)c2ccc(Cl)cc2)c1`: the growth inhibition in assay [1] was -35.9%; in assay [2], -8.35%; in assay [3], -17.2%; in assay [4], 28.4%; in assay [5], -0.5%; in assay [6], -3.7%.
For `O=C(Nc1ccn(CCI)c(=O)n1)c1ccccc1`, the growth inhibition in assay [1] is -20.8%; in assay [2], -37.4%; in assay [3], 10.1%; in assay [4], 14.4%; in assay [5] it was 15.2%; in assay [6], 26.1%.
For `c1ccc(C(=C2C(=C(c3ccccc3)c3ccccc3)c3nc4ccccc4nc32)c2ccccc2)cc1`, the growth inhibition in assay [1] is 26.8%; in assay [2], 8.8%; in assay [3] it was 7%; in assay [4], 16.9%; in assay [5] it was -1.05%; in assay [6] it was 8.1%.
With `COC(=O)N1CC2CC=CC(C2)c2ccccc21` (stereo unspecified), the growth inhibition in assay [1] is -13.9%; in assay [2], -37.5%; in assay [3], -1.35%; in assay [4], 5.15%; in assay [5], 16.1%; in assay [6], -9.4%.
As for `CCCCCOCC(O)CNCCNCC(O)COCCCCC` (stereo unspecified), the growth inhibition is 8% in assay [1]; 0% in assay [2]; 14.3% in assay [3]; -55.6% in assay [4]; -23.2% in assay [5]; 0% in assay [6].
As for `Cc1ccc(Cc2nn(C)c(=O)n2-n2cccc2)cc1`, the growth inhibition was -37.1% in assay [1]; -13.7% in assay [2]; -10% in assay [3]; -1.7% in assay [4]; -19.1% in assay [5]; -7.45% in assay [6].
For the compound `CC(C)C(O)C(C)(C)CO` (stereo unspecified), the growth inhibition is 10.7% in assay [1]; -15.2% in assay [2]; 4.75% in assay [3]; 2.3% in assay [4]; 11.1% in assay [5]; 32.6% in assay [6].
Take `O=C(O)CCc1nc(-c2ccccc2-n2cccc2)no1`: the growth inhibition is -43.8% in assay [1]; -36.1% in assay [2]; -30.4% in assay [3]; 38.2% in assay [4]; -15.4% in assay [5]; 8.2% in assay [6].
Turning to `CCCCCC(Oc1ccc(Cl)cc1Cl)C(=O)O` (stereo unspecified), the growth inhibition is 96.7% (active) in assay [1]; 85.6% (active) in assay [2]; 97.5% (active) in assay [3]; 93% (active) in assay [4]; 91.2% (active) in assay [5]; 93.5% (active) in assay [6].
Turning to `O=C1C(c2[nH]c3ccc(F)cc3c2O)=Nc2ccc(F)cc21`, the growth inhibition in assay [1] was 8.7%; in assay [2], 10.9%; in assay [3], 22.9%; in assay [4] it was 9.4%; in assay [5], 0%; in assay [6] it was 19.1%.
With `COc1ccc(-c2cc(-c3ccccc3)n(C3OCC(OC(C)=O)C(OC(C)=O)C3OC(C)=O)c(=S)c2C#N)cc1` (stereo unspecified), the growth inhibition in assay [1] was 12.1%; in assay [2], 18.9%; in assay [3], -12.7%; in assay [4], 4.55%; in assay [5], -3.6%; in assay [6], 32.4%.
In the case of `CC(=O)c1cccc(F)c1C(C)c1ccc2ccccc2c1` (stereo unspecified), the growth inhibition in assay [1] is -3.85%; in assay [2], 0.6%; in assay [3] it was -8.8%; in assay [4], 3.35%; in assay [5], 15.4%; in assay [6], 1.65%.
On to `CS(=O)(=O)c1nc2ncnc(N)c2[nH]1`, for which the growth inhibition in assay [1] is -6.2%; in assay [2] it was -18.1%; in assay [3] it was -6.3%; in assay [4], -22.4%; in assay [5], -27.1%; in assay [6] it was -4.75%.
`CCCCn1c2c(c3ccccc3c1=O)C(=O)c1ccccc1-2`: the growth inhibition in assay [1] was 12.1%; in assay [2], -15.7%; in assay [3], -4.8%; in assay [4], 2.1%; in assay [5], -18%; in assay [6], -53%.
